Compound activity (PubChem BioAssay)
Compounds with a hit are over-represented: about 4% of the library has one in this group of screens.
Peg3 prom inh-1 = Peg3 promoter activity inhibition. 1.7% of 360,000 active. inhibition, % at 20 µM. AID 588405. HeLa PEG-Prom luciferase reporter, luminescence, overnight;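 active = inhibition of at least 50% at 20 µM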
HIF-2a block = inhibitors of HIF-2a; 786-0 RCC cells HIF-2a reporter, luciferase luminescence, overnight; inhibition, % at 18.8 µM; 0.72% of 360,000 active;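 active = inhibition of the luminescence signal of 40% or more relative to plate controls, in a single-dose primary screen at 18.75 µM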
CF NFkB inh = cystic fibrosis NF-kB activation inhibition. KKLEB NF-kB-GFP reporter, PAF-induced, GFP fluorescence overnight. inhibition, % at 5 µM. 0.86% of 360,000 active. AID 588850;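 active = at least 50% inhibition at 5 µM, scaled per plate between neutral and stimulator controls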;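 also: PAF is a Pseudomonas aeruginosa culture filtrate used as stimulus; plate controls were PAF-stimulated DMSO wells for no effect and unstimulated DMSO wells for full effect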
KKLEB cytotox = counter-screen for CF NF-kB inhibitors: cytotoxicity. AID 602141. KKLEB CF airway cells viability, ATPlite luminescence, overnight; stronger effect = lower value; cells stimulated with P. aeruginosa culture filtrate. activity change (cytotoxicity), % at 5 µM. 0.36% of 360,000 active;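 active = corrected activity change at or below -50% at 5 µM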
TROY signal inh = TROY signaling inhibition | Q293 LMP1-TROYcd NF-kB luciferase reporter, 4 h | inhibition, % at 10 µM | 0.98% of 360,000 active | AID 1347056;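 active = compounds whose plate-normalised and pattern-corrected inhibition of the luciferase reporter signal at the single screening dose is 50% or more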
TWEAK-Fn14 inh = TWEAK-Fn14 signaling inhibition; inhibition, % at 10 µM; 2% of 360,000 active; TWEAK-stimulated Fn14 reporter cells, luciferase luminescence, 8 h; in the data active = inhibition above about 50%
Peg3 prom inh-2 = confirmation of Peg3 promoter inhibitors; shares compounds with Peg3 prom inh-1; HeLa PEG-Prom luciferase reporter, luminescence, overnight; inhibition, % at 20 µM; 84% of 1,300 active;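 active = at 20 µM dose, 40% or more inhibition averaged across four replicates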
* hit, by the source's call; x = not tested or not shown.

SMILES	Peg3 prom inh-1	HIF-2a block	CF NFkB inh	KKLEB cytotox	TROY signal inh	TWEAK-Fn14 inh	Peg3 prom inh-2
N/C(=N\OC(=O)c1ccccc1)C(Cc1ccccc1)C(=O)NOC(=O)c1ccccc1 (configuration not stated)	99.3*	-40.5	9.4	-17.1	-6.7	-7.7	98.8*
Cc1ccc(S(=O)(=O)Nc2cccnc2)c(C)c1C	5.9	13.3	10.5	-3.4	7.2	2.5	x
O=C(Nc1nc2cc3c(cc2s1)OCO3)C1=COCCO1	61.5*	54.8*	8.1	-28.3	69.9*	101.2*	63.9*
CC(=O)OCCNc1cc(SCc2ccco2)c2nonc2c1[N+](=O)[O-]	52.1*	8.5	28.5	12.7	-29.6	-1.6	68.8*
COc1cc(OC)c2c(-c3ccccc3)cc(=O)oc2c1C(CCN1CCOCC1)c1ccc2c(c1)OCO2 (configuration not stated)	-2.9	2.0	22.4	-18.0	6.7	-4.0	x
c1ccc(CCCNCCCn2cnc3c(OCc4ccccc4)ncnc32)cc1	56.1*	-16.5	0.6	9.7	8.0	0.7	83.3*
O=C(CN(c1cccc(C(F)(F)F)c1)S(=O)(=O)c1ccc(Cl)c([N+](=O)[O-])c1)NCc1ccccc1	11.6	10.8	-23.3	-7.0	-2.0	-9.9	x
CCc1c(C)nc2[nH]ncn2c1=O	1.5	15.3	6.8	-2.9	-0.2	-4.3	x
CCCCCC[N+](C)(C)CCSSCC[N+](C)(C)CCCCCC	-7.7	13.8	-15.8	-9.9	0.6	1.2	x
COC(=O)c1ccc(CNCC(O)COc2ccc(-c3ccccc3)cc2)cc1 (configuration not stated)	-16.1	-6.9	-5.0	-6.9	-8.1	6.7	x
O=C(Cc1ccccc1)NNc1c2ccccc2nc2ccccc12	10.5	7.1	-44.7	-1.5	-44.9	-48.8	x
CCOC(=O)N1CCN(C(=O)CSc2ccc(-c3ccc(OC)c(OC)c3)nn2)CC1	-7.2	-7.3	-3.4	-2.4	-9.8	-6.5	x
CN1CCN(CCNC(=O)c2ccc3nc(-c4ccc(F)cc4)c(-c4ccc(F)cc4)nc3c2)CC1	74.4*	-5.3	-14.1	-11.3	10.3	-29.9	90.0*
O=C(NCc1ccccc1)C1(CC2CC(c3ccccc3)=NO2)CCNCC1 (configuration not stated)	-15.8	-2.8	-9.1	-8.3	-24.8	-17.3	x
Cc1nc2c(OCc3ccc(OC(F)F)cc3)cccn2c1N(C)C(=O)CCC1CCCC1	65.1*	-0.5	0.4	-6.9	33.6	38.7	54.2*
CC1CN(c2ccc([N+](=O)[O-])cc2Cl)CCN1S(C)(=O)=O (configuration not stated)	-0.8	10.7	-17.3	-8.7	0.9	3.1	x
CC(C)C(=O)NC(=S)Nc1ccccc1N1CCN(C(=O)c2ccccc2)CC1	58.0*	14.9	8.4	-23.4	24.4	30.1	40.3*
COc1ccc(/C=N/Nc2nncc3ccccc23)cc1	55.6*	24.7	-44.2	-40.1	-2.9	43.1	45.7*
OCCNc1c2ccccc2nc2ccccc12	98.1*	-7.0	-127.1	6.9	-67.3	-53.5	94.7*
COc1ccc(C2c3ccc4ccccc4c3Oc3ncn(CCCO)c(=N)c32)cc1 (configuration not stated)	65.1*	-3.7	17.8	-15.8	6.5	-8.9	86.2*
CN(C)c1ccc(/C=C/c2ccc3ccccc3n2)cc1	88.5*	76.1*	-30.2	-79.7*	75.6*	99.2*	67.9*
CCCN(CC(=O)Nc1cc(Cl)cc(Cl)c1)CC(=O)Nc1ccc(F)c(F)c1F	87.5*	-8.6	5.7	-24.5	42.4	49.0	91.4*
Cc1c(CNCc2cccs2)c(C(=O)O)c(C)n1Cc1ccccc1	16.1	1.8	13.9	-6.0	-1.6	10.2	x
COC(CNC(=O)c1ccc(CS(=O)(=O)c2ccccc2)o1)OC	5.7	17.0	-2.3	3.6	4.1	7.8	x
CCn1c2ccccc2c2cc(NC(=O)C(C)OC(=O)c3ccc(NC(=O)CC#N)cc3)ccc21 (configuration not stated)	66.9*	1.6	45.4	-65.2*	14.4	-27.6	55.3*
SMILES	Peg3 prom inh-1	HIF-2a block	CF NFkB inh	KKLEB cytotox	TROY signal inh	TWEAK-Fn14 inh	Peg3 prom inh-2
Cc1nc(N2CCN(S(=O)(=O)c3ccccc3C#N)CC2)c2c(-c3ccccc3)csc2n1	53.8*	17.7	11.3	-17.7	-0.5	31.0	61.7*
O=C(NNC(=O)c1ccccc1-c1ccccc1C(=O)O)c1ccccc1	10.7	8.2	0.7	-2.4	-12.4	12.1	x
Cc1[nH]n2c(=O)cc(C(C)(C)C)nc2c1-c1ccccc1	54.5*	10.5	20.4	-2.4	10.7	-65.0	50.5*
CCCCNC(=O)C1(C)CCN1C(=O)c1cccc(OC(F)(F)F)c1 (configuration not stated)	-5.5	18.2	-0.6	-0.3	-0.7	7.5	x
O=C(Nc1ccccc1N1CCOCC1)c1cc(-c2ccncc2)nc2ccccc12	63.1*	0.5	1.0	-13.1	22.7	15.1	57.5*
CCCCNC(=O)C1(C)CCN1Cc1cccc2c(OC)cc(C(=O)OCC)cc12 (configuration not stated)	57.4*	14.3	30.9	-9.0	16.1	22.1	36.9
Nn1c(SCc2ccc(C(=O)O)cc2)nnc1-c1ccc(Cl)cc1Cl	-3.1	-21.4	18.6	-5.0	-37.3	33.7	x
O=C(O)c1cc(-c2ccc3c(c2)OCO3)nc2ccc(Cl)cc12	-59.3	-62.0	19.9	5.8	-54.3	-17.3	x
Cc1ccc2nc(N(CCCN(C)C)C(=O)c3ccc4c(c3)CCCC4)sc2c1	107.6*	3.8	24.1	-33.3	-0.1	8.5	97.9*
CC(C)N(C(=O)[C@H]1C[C@H](CC(=O)NCC23CC4CC(CC(C4)C2)C3)C(=O)N2CCc3c([nH]c4ccc(Cl)cc34)[C@]12C)C(C)C	62.6*	-17.2	39.3	-2.9	39.5	54.4*	42.6*
O=C(C[C@H]1C[C@H](C(=O)N2CCCCC2)[C@@]2(CCc3ccccc3)c3[nH]c4ccc(Cl)cc4c3CCN2C1=O)NCCc1ccccn1	69.3*	7.1	34.7	2.2	63.0*	68.7*	88.0*
COc1cccc(C(=O)OCC(=O)NC23CC4CC(CC(C4)C2)C3)c1	-11.2	10.3	5.3	-2.9	-13.0	-1.9	x
Cc1ccnc(N/C=C(/NC(=O)c2ccccc2)C(=O)NN)n1	3.2	6.6	4.9	5.9	8.4	-5.4	x
COc1ccccc1N(Cc1ccccc1)S(=O)(=O)c1cccc(C(=O)Nc2ncccc2C)c1	4.0	12.5	-15.1	13.3	0.0	6.4	x
Cc1cc(C)cc(Nc2nc3ccc(C)cc3n3cnnc23)c1	-1.7	-11.6	11.2	-7.9	9.4	7.1	x
N#CC1(Nc2ccccc2)C(=O)Nc2ccccc21 (configuration not stated)	12.8	11.7	-2.8	8.7	-23.9	-2.6	x
COc1ccc(N/C=C2\CCOC2=O)cc1	-1.3	-5.1	-2.5	1.5	-16.4	8.8	x
